Consider ten compounds from the supplement of paper PMC6897291.

The test relates to U-2932. Briefly: growth inhibition by drug plus 177Lu-lilotomab satetraxetan (1 - RLU/untreated control) (fraction); higher = stronger inhibition. Conditions: 177Lu-lilotomab satetraxetan 1 ug/ml. The essentials:
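Growth inhibition was calculated from RealTime-Glo RLU against untreated no-drug wells. Values equal 1 − RLU/mean of 48 untreated no-drug wells per plate, read daily from day 3 after 1 h at 37°C. RIVA and U-2932 cells, with or without 18 h pretreatment by a radiolabelled anti-CD37 antibody conjugate (~600 MBq/mg; 0.5 µg/ml RIVA, 1 µg/ml U-2932), were washed and plated at 3,000 cells/well on compound-printed plates at 10/100 nM (RIVA) or 10/1,000 nM (U-2932).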

With `CC(O)(CS(=O)(=O)c1ccc(F)cc1)C(=O)Nc1ccc(C#N)c(C(F)(F)F)c1` (stereo not given) [Bicalutamide (Casodex)], the “growth inhibition by drug plus 177Lu-lilotomab satetraxetan” value (“growth inhibition” for short) was 0.0109 (10 nM, time (day): 3); 0.0278 (10 nM, time (day): 4); 0.0445 (10 nM, time (day): 5); 0.0662 (10 nM, time (day): 6); -0.0729 (1000 nM, time (day): 3); 0.0514 (1000 nM, time (day): 4). The “growth inhibition” value was 0.0207 (1000 nM, time (day): 5) and -0.0101 (1000 nM, time (day): 6).
In the case of `CC(C)[C@]12O[C@H]1[C@@H]1O[C@]13[C@]1(O[C@H]1C[C@H]1C4=C(CC[C@@]13C)C(=O)OC4)[C@@H]2O` [Triptolide], the “growth inhibition” value reads like this: (10 nM, time (day): 3) 0.468; (10 nM, time (day): 4) 0.657; (10 nM, time (day): 5) 0.744; (10 nM, time (day): 6) 0.774; (1000 nM, time (day): 3) 0.965; (1000 nM, time (day): 4) 0.976. In addition, the “growth inhibition” value reads like this: (1000 nM, time (day): 5) 0.981; (1000 nM, time (day): 6) 0.986.
Consider `CC(=O)Nc1ccc(OC[C@](C)(O)C(=O)Nc2ccc([N+](=O)[O-])c(C(F)(F)F)c2)cc1` [Andarine (GTX-007)], for which the “growth inhibition” value is 0.0713 (10 nM, time (day): 3); 0.12 (10 nM, time (day): 4); 0.151 (10 nM, time (day): 5); 0.162 (10 nM, time (day): 6); -0.0087 (1000 nM, time (day): 3); 0.0374 (1000 nM, time (day): 4). For the same compound, the “growth inhibition” value turned out to be 0.0839 (1000 nM, time (day): 5) and 0.127 (1000 nM, time (day): 6).
On to `Cc1cc2c(C(C)C)c(O)c(O)c(C=O)c2c(O)c1-c1c(C)cc2c(C(C)C)c(O)c(O)c(C=O)c2c1O` [Gossypol], for which the “growth inhibition” value is, setting by setting: (10 nM, time (day): 3) -0.115; (10 nM, time (day): 4) -0.0678; (10 nM, time (day): 5) -0.0445; (10 nM, time (day): 6) 0.0445; (1000 nM, time (day): 3) -0.0917; (1000 nM, time (day): 4) -0.0427. In addition, the “growth inhibition” value reads like this: (1000 nM, time (day): 5) -0.011; (1000 nM, time (day): 6) 0.0745.
Turning to `CN(C)CCN(C)CCc1ccc(Cl)c(Cl)c1`, the “growth inhibition” value (10 nM, time (day): 3) was -0.0419; the “growth inhibition” value (10 nM, time (day): 4) is -0.0108; the “growth inhibition” value (10 nM, time (day): 5) is -0.00129; the “growth inhibition” value (10 nM, time (day): 6) turned out to be 0.0756; the “growth inhibition” value (1000 nM, time (day): 3) is -0.131; the “growth inhibition” value (1000 nM, time (day): 4) is -0.0418. Moreover, the “growth inhibition” value is, setting by setting: (1000 nM, time (day): 5) -0.0272; (1000 nM, time (day): 6) -0.0418.
On to `C[C@]12CCC(=O)C(O)=C1CC[C@@H]1[C@@H]2CC[C@]2(C)C(=O)CC[C@@H]12` [Formestane], for which the “growth inhibition” value (10 nM, time (day): 3) was -0.06; the “growth inhibition” value (10 nM, time (day): 4) was -0.00612; the “growth inhibition” value (10 nM, time (day): 5) was 0.0406; the “growth inhibition” value (10 nM, time (day): 6) amounted to 0.141; the “growth inhibition” value (1000 nM, time (day): 3) was -0.0681; the “growth inhibition” value (1000 nM, time (day): 4) is -0.018. Also, the “growth inhibition” value stood at 0.0247 (1000 nM, time (day): 5) and 0.18 (1000 nM, time (day): 6).
With `CCC1(c2ccc(N)cc2)CCC(=O)NC1=O` (stereo not given) [Aminoglutethimide (Cytadren)], the “growth inhibition” value was -0.0302 (10 nM, time (day): 3); 0.0116 (10 nM, time (day): 4); 0.0252 (10 nM, time (day): 5); 0.0218 (10 nM, time (day): 6); -0.00688 (1000 nM, time (day): 3); 0.0339 (1000 nM, time (day): 4). In addition, the “growth inhibition” value by setting is: (1000 nM, time (day): 5) 0.0642; (1000 nM, time (day): 6) 0.126.
For `C=C1C[C@@H]2[C@H](CC[C@]3(C)C(=O)CC[C@@H]23)[C@@]2(C)C=CC(=O)C=C12` [Exemestane], the “growth inhibition” value (10 nM, time (day): 3) came to 0.052; the “growth inhibition” value (10 nM, time (day): 4) was found to be 0.106; the “growth inhibition” value (10 nM, time (day): 5) was determined as 0.138; the “growth inhibition” value (10 nM, time (day): 6) came out at 0.169; the “growth inhibition” value (1000 nM, time (day): 3) was -0.0113; the “growth inhibition” value (1000 nM, time (day): 4) came to 0.0549. Besides, the “growth inhibition” value is, setting by setting: (1000 nM, time (day): 5) 0.0989; (1000 nM, time (day): 6) 0.179.
Turning to `O=P1(N(CCCl)CCCl)NCCCO1` (stereo not given) [Cyclophosphamide monohydrate], the “growth inhibition” value runs as follows: (10 nM, time (day): 3) -0.0289; (10 nM, time (day): 4) -0.00591; (10 nM, time (day): 5) 0.0126; (10 nM, time (day): 6) 0.184; (1000 nM, time (day): 3) -0.0442; (1000 nM, time (day): 4) 0.00578. The “growth inhibition” value is, setting by setting: (1000 nM, time (day): 5) 0.00582; (1000 nM, time (day): 6) 0.0795.
With `CC[C@@H](C(=O)[C@@H](C)[C@@H](O)[C@H](C)[C@@H]1O[C@@H]([C@@H](CC)C(=O)O)CC[C@@H]1C)[C@H]1O[C@]2(C=C[C@@H](O)[C@]3(CC[C@@](C)([C@H]4CC[C@](O)(CC)[C@H](C)O4)O3)O2)[C@H](C)C[C@@H]1C` [Salinomycin (Procoxacin)], the “growth inhibition” value (10 nM, time (day): 3) turned out to be 0.0566; the “growth inhibition” value (10 nM, time (day): 4) was found to be 0.111; the “growth inhibition” value (10 nM, time (day): 5) amounted to 0.126; the “growth inhibition” value (10 nM, time (day): 6) amounted to 0.245; the “growth inhibition” value (1000 nM, time (day): 3) is 0.381; the “growth inhibition” value (1000 nM, time (day): 4) was found to be 0.516. Also, the “growth inhibition” value was found to be 0.607 (1000 nM, time (day): 5) and 0.75 (1000 nM, time (day): 6).
